Experimental data from PubChem BioAssay AID1159580 (chemical genetic matrix, 2015).
Out of some 5,500 compounds screened, about 2,000 (36%) were called active. About 18% were inconclusive and are not listed. Cut-off read from the data, not from the text of the source: active = normalized growth mostly below about 0.91 (no sharp cut-off); inconclusive = no clear call, values can overlap the other calls; inactive = mostly above about 0.92. The list shows a part of the results.

Assay: chemical genetic growth profiling, strain panel (AID 1159580);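 note: tested at 20 µM; growth read once vehicle control cultures reached saturation at 30 °C; 1 = growth at the plate median or of vehicle wells; lower values mean less growth of the strain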
Settings: growth OD

Measured: normalized growth

CC(C)=CCC1=C(O)c2ccccc2C(=O)C1=O
active: S. cerevisiae deletion strains, locus YKL068W, active compounds read low 0.887 | S. cerevisiae deletion strains, locus YKL085W, strain MDH1 (second series), active compounds read low 0.884 | S. cerevisiae deletion strains, locus YKL085W, strain MDH1, active compounds read low 0.884 | S. cerevisiae deletion strains, locus YKL160W, strain elf1, active compounds read low 0.741 | S. cerevisiae deletion strains, locus YKR001C, strain vps1, active compounds read low 0.788 | S. cerevisiae deletion strains, locus YKR026C, strain gcn3, active compounds read low 0.775 | S. cerevisiae deletion strains, locus YKR091W, strain srl3, active compounds read low 0.809 | S. cerevisiae deletion strains, locus YLL001W, strain dnm1, active compounds read low 0.598 | S. cerevisiae deletion strains, locus YLL026W, active compounds read low 0.808 | S. cerevisiae deletion strains, locus YLL041C, strain sdh2, active compounds read low 0.815 | S. cerevisiae deletion strains, locus YLR027C, strain aat2, active compounds read low 0.823 | S. cerevisiae deletion strains, locus YLR221C, strain rsa3, active compounds read low 0.819 | S. cerevisiae deletion strains, locus YLR258W, strain gsy2, active compounds read low 0.797 | S. cerevisiae deletion strains, locus YLR262C, strain YPT6 (second series), active compounds read low 0.334 | S. cerevisiae deletion strains, locus YLR268W, strain sec22, active compounds read low 0.879 | S. cerevisiae deletion strains, locus YLR320W, strain mms22, active compounds read low 0.741 | S. cerevisiae deletion strains, locus YLR342W, strain FKS1, active compounds read low 0.727 | S. cerevisiae deletion strains, locus YLR357W, strain rsc2, active compounds read low 0.837 | S. cerevisiae deletion strains, locus YLR370C, strain arc18, active compounds read low 0.806 | S. cerevisiae deletion strains, locus YLR384C, strain iki3, active compounds read low 0.818 | S. cerevisiae deletion strains, locus YML120C, strain ndi1, active compounds read low 0.759 | S. cerevisiae deletion strains, locus YMR058W, strain fet3, active compounds read low 0.651 | S. cerevisiae deletion strains, locus YMR125W, strain sto1, active compounds read low 0.884 | S. cerevisiae deletion strains, locus YMR129W, active compounds read low 0.773 | S. cerevisiae deletion strains, locus YMR205C, strain PFK2, active compounds read low 0.837 | S. cerevisiae deletion strains, locus YMR223W, strain ubp8, active compounds read low 0.864 | S. cerevisiae deletion strains, locus YMR231W, strain pep5, active compounds read low 0.791 | S. cerevisiae deletion strains, locus YNL071W, strain lat1, active compounds read low 0.837 | S. cerevisiae deletion strains, locus YNL209W, strain ssb2, active compounds read low 0.715 | S. cerevisiae deletion strains, locus YNL250W, strain rad50, active compounds read low 0.897 | S. cerevisiae deletion strains, locus YNL271C, strain bni1, active compounds read low 0.892 | S. cerevisiae deletion strains, locus YNL307C, strain MCK1, active compounds read low 0.904 | S. cerevisiae deletion strains, locus YNL322C, strain KRE1 (second series), active compounds read low 0.791 | S. cerevisiae deletion strains, locus YNR049C, strain mso1, active compounds read low 0.772 | S. cerevisiae deletion strains, locus YOL006C, strain TOP1, active compounds read low 0.29 | S. cerevisiae deletion strains, locus YOR001W, strain rrp6, active compounds read low 0.864 | S. cerevisiae deletion strains, locus YOR070C, strain gyp1, active compounds read low 0.821 | S. cerevisiae deletion strains, locus YOR080W, strain dia2, active compounds read low 0.789 | S. cerevisiae deletion strains, locus YOR083W, strain WHI5, active compounds read low 0.772 | S. cerevisiae deletion strains, locus YOR106W, strain vam3, active compounds read low 0.595 | S. cerevisiae deletion strains, locus YOR144C, strain elg1, active compounds read low 0.933 | S. cerevisiae deletion strains, locus YOR265W, strain rbl2, active compounds read low 0.822 | S. cerevisiae deletion strains, locus YOR270C, strain vph1, active compounds read low 0.294 | S. cerevisiae deletion strains, locus YOR290C, strain snf2, active compounds read low 0.778 | S. cerevisiae deletion strains, locus YPL051W, strain arl3, active compounds read low 0.657 | S. cerevisiae deletion strains, locus YPL078C, strain atp4, active compounds read low 0.678 | S. cerevisiae deletion strains, locus YPL106C, strain sse1, active compounds read low 0.816 | S. cerevisiae deletion strains, locus YPL240C, strain hsp82, active compounds read low 0.825 | S. cerevisiae deletion strains, locus YPL241C, strain CIN2, active compounds read low 0.925 | S. cerevisiae deletion strains, locus YPR141C, strain kar3, active compounds read low 0.839
inactive: S. cerevisiae deletion strains, locus YJR075W, strain HOC1, active compounds read low 1.03 | S. cerevisiae deletion strains, locus YKL009W, strain mrt4, active compounds read low 0.945 | S. cerevisiae deletion strains, locus YKL190W, strain CNB1, active compounds read low 0.951 | S. cerevisiae deletion strains, locus YLR039C, strain RIC1, active compounds read low 0.705 | S. cerevisiae deletion strains, locus YLR058C, strain SHM2, active compounds read low 0.954 | S. cerevisiae deletion strains, locus YLR102C, strain apc9, active compounds read low 0.963 | S. cerevisiae deletion strains, locus YLR113W, strain HOG1, active compounds read low 0.965 | S. cerevisiae deletion strains, locus YLR262C, strain YPT6, active compounds read low 0.733 | S. cerevisiae deletion strains, locus YLR330W, strain CHS5, active compounds read low 0.948 | S. cerevisiae deletion strains, locus YLR342W, strain FKS1 (second series), active compounds read low 0.844 | S. cerevisiae deletion strains, locus YLR371W, strain rom2, active compounds read low 0.939 | S. cerevisiae deletion strains, locus YLR418C, strain cdc73, active compounds read low 1.03 | S. cerevisiae deletion strains, locus YML016C, strain PPZ1, active compounds read low 0.958 | S. cerevisiae deletion strains, locus YML032C, strain rad52, active compounds read low 0.906 | S. cerevisiae deletion strains, locus YML124C, strain tub3, active compounds read low 0.935 | S. cerevisiae deletion strains, locus YMR078C, strain ctf18, active compounds read low 0.921 | S. cerevisiae deletion strains, locus YMR263W, strain SAP30, active compounds read low 1.01 | S. cerevisiae deletion strains, locus YMR307W, strain GAS1, active compounds read low 0.721 | S. cerevisiae deletion strains, locus YNL067W, strain RPL9B, active compounds read low 0.989 | S. cerevisiae deletion strains, locus YNL128W, strain TEP1, active compounds read low 0.945 | S. cerevisiae deletion strains, locus YNL153C, strain GIM3, active compounds read low 0.965 | S. cerevisiae deletion strains, locus YNL183C, strain NPR1, active compounds read low 0.914 | S. cerevisiae deletion strains, locus YNL233W, strain BNI4, active compounds read low 0.964 | S. cerevisiae deletion strains, locus YNL248C, strain rpa49, active compounds read low 0.974 | S. cerevisiae deletion strains, locus YNL298W, strain CLA4, active compounds read low 0.914 | S. cerevisiae deletion strains, locus YNL322C, strain KRE1, active compounds read low 0.934 | S. cerevisiae deletion strains, locus YNR052C, strain pop2, active compounds read low 0.918 | S. cerevisiae deletion strains, locus YOL012C, strain htz1 1.37 | S. cerevisiae deletion strains, locus YOL147C, strain pex11, active compounds read low 0.953 | S. cerevisiae deletion strains, locus YOR061W, strain CKA2, active compounds read low 0.953 | S. cerevisiae deletion strains, locus YOR069W, strain VPS5, active compounds read low 0.934 | S. cerevisiae deletion strains, locus YOR136W, strain idh2, active compounds read low 0.928 | S. cerevisiae deletion strains, locus YOR184W, strain ser1, active compounds read low 0.894 | S. cerevisiae deletion strains, locus YOR231W, strain MKK1, active compounds read low 0.966 | S. cerevisiae deletion strains, locus YOR316C, strain cot1, active compounds read low 0.968 | S. cerevisiae deletion strains, locus YPL055C, strain LGE1, active compounds read low 1.05 | S. cerevisiae deletion strains, locus YPL256C, strain CLN2, active compounds read low 1.02 | S. cerevisiae deletion strains, locus YPR119W, strain clb2, active compounds read low 0.967 | S. cerevisiae deletion strains, locus YPR163C, strain tif3, active compounds read low 0.957 | S. cerevisiae deletion strains, locus YPR167C, strain met16, active compounds read low 0.937 | S. cerevisiae deletion strains, strain wtn01, active compounds read low 0.951 | S. cerevisiae strains, strain wild type, active compounds read low 0.934
